Assay results from PubChem BioAssay AID1159580 (chemical genetic matrix, 2015).
Several values for one entry are separate records, joined by “and”; a condition that tells them apart may be missing. Equal values may be shown once. Among all 5,500 compounds or so, about 2,000 (36%) were called active. Roughly 18% stayed inconclusive and do not appear here. The list shows a part of the results. Values without a mark were called inactive. No stated cut-off is given here; in the data, active means normalized growth mostly below about 0.91 (no sharp cut-off); inconclusive means no clear call, values can overlap the other calls; inactive means mostly above about 0.92.

Experiment: chemical genetic growth profiling, strain panel (AID 1159580);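 further: tested at 20 µM; growth read once vehicle control cultures reached saturation at 30 °C; 1 = growth at the plate median or of vehicle wells; lower values mean less growth of the strain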
Settings: S. cerevisiae deletion strains, growth OD

Structure (SMILES): CN1CCC(=C2c3ccccc3Sc3ccccc32)CC1
- normalized growth (locus YAL013W, strain DEP1, active compounds read low): 0.994
- normalized growth (locus YAL021C, strain ccr4, active compounds read low): 0.936
- normalized growth (locus YAL026C, strain drs2, active compounds read low): 0.994
- normalized growth (locus YAL030W, strain snc1, active compounds read low): 1.03
- normalized growth (locus YBL061C, strain skt5, active compounds read low): 1.04
- normalized growth (locus YBR009C, strain hhf1, active compounds read low): 1.06
- normalized growth (locus YBR021W, strain FUR4, active compounds read low): 0.775 (active)
- normalized growth (locus YBR023C, strain chs3, active compounds read low): 1.02
- normalized growth (locus YBR171W, strain sec66, active compounds read low): 1.04
- normalized growth (locus YBR229C, strain ROT2, active compounds read low): 0.998
- normalized growth (locus YBR231C, strain swc5, active compounds read low): 1.05
- normalized growth (locus YBR279W, strain paf1, active compounds read low): 1.02
- normalized growth (locus YCL011C, strain gbp2, active compounds read low): 1.04
- normalized growth (locus YCL016C, strain dcc1, active compounds read low): 1.03
- normalized growth (locus YCL029C, strain bik1, active compounds read low): 1.05
- normalized growth (locus YCL061C, strain MRC1, active compounds read low): 1.04
- normalized growth (locus YCL069W, strain vba3, active compounds read low): 1.02
- normalized growth (locus YCR088W, strain abp1, active compounds read low): 1.03
- normalized growth (locus YDL005C, strain med2, active compounds read low): 1.05
- normalized growth (locus YDL035C, strain GPR1, active compounds read low): 0.951
- normalized growth (locus YDL040C, strain nat1, active compounds read low): 1.01
- normalized growth (locus YDL074C, strain BRE1, active compounds read low): 0.986
- normalized growth (locus YDL101C, strain DUN1, active compounds read low): 1.03
- normalized growth (locus YDL134C, strain PPH21, active compounds read low): 1.01
- normalized growth (locus YDL185W, strain tfp1, active compounds read low): 1.01
- normalized growth (locus YDL192W, strain arf1, active compounds read low): 1.01
- normalized growth (locus YDR001C, strain nth1, active compounds read low): 1.02
- normalized growth (locus YDR069C, strain doa4, active compounds read low): 1.02
- normalized growth (locus YDR101C, strain arx1, active compounds read low): 1.01
- normalized growth (locus YDR137W, strain rgp1, active compounds read low): 1.2 [resistant] (active)
- normalized growth (locus YDR150W, strain NUM1, active compounds read low): 1.01
- normalized growth (locus YDR159W, strain sac3, active compounds read low): 1.07
- normalized growth (locus YDR162C, strain NBP2, active compounds read low): 1.01
- normalized growth (locus YDR195W, strain ref2): 1.11
- normalized growth (locus YDR297W, strain sur2, active compounds read low): 1.03
- normalized growth (locus YDR318W, strain mcm21, active compounds read low): 1.01
- normalized growth (locus YDR334W, strain swr1, active compounds read low): 1.03
- normalized growth (locus YDR335W, strain msn5, active compounds read low): 1.02
- normalized growth (locus YDR388W, active compounds read low): 0.955
- normalized growth (locus YDR392W, strain spt3, active compounds read low): 0.982
- normalized growth (locus YDR502C, strain sam2, active compounds read low): 0.995
- normalized growth (locus YEL003W, strain gim4, active compounds read low): 1.03
- normalized growth (locus YEL037C, strain rad23, active compounds read low): 1.02
- normalized growth (locus YEL061C, strain CIN8 (second series), active compounds read low): 1.02
- normalized growth (locus YEL061C, strain CIN8, active compounds read low): 1.01
- normalized growth (locus YER015W, strain faa2, active compounds read low): 1.01
- normalized growth (locus YER016W, strain bim1, active compounds read low): 1.03
- normalized growth (locus YER110C, active compounds read low): 1.01
- normalized growth (locus YER111C, strain swi4, active compounds read low): 1.03
- normalized growth (locus YER155C, strain BEM2 (second series), active compounds read low): 1.03
- normalized growth (locus YER155C, strain BEM2, active compounds read low): 1.01
- normalized growth (locus YER167W, strain BCK2, active compounds read low): 1.01
- normalized growth (locus YFR010W, strain ubp6, active compounds read low): 0.999
- normalized growth (locus YGL078C, strain dbp3, active compounds read low): 1.01
- normalized growth (locus YGL086W, strain mad1, active compounds read low): 0.99
- normalized growth (locus YGL167C, strain pmr1, active compounds read low): 1.03
- normalized growth (locus YGL173C, strain kem1, active compounds read low): 1.04
- normalized growth (locus YGL227W, strain vid30, active compounds read low): 1.03
- normalized growth (locus YGL240W, strain doc1, active compounds read low): 1.06
- normalized growth (locus YGL248W, strain PDE1, active compounds read low): 1
- normalized growth (locus YGL253W, strain hxk2, active compounds read low): 1.01
- normalized growth (locus YGR078C, strain PAC10, active compounds read low): 0.977
- normalized growth (locus YGR135W, strain pre9, active compounds read low): 0.934
- normalized growth (locus YGR229C, strain SMI1, active compounds read low): 0.839
- normalized growth (locus YGR252W, strain gcn5, active compounds read low): 0.765 (active)
- normalized growth (locus YHR013C, strain ard1, active compounds read low): 0.934
- normalized growth (locus YHR027C, strain rpn1, active compounds read low): 1.02
- normalized growth (locus YHR030C, strain SLT2, active compounds read low): 1.01 and 0.969
- normalized growth (locus YHR079C, strain IRE1 (second series), active compounds read low): 1.02
- normalized growth (locus YHR079C, strain IRE1, active compounds read low): 0.986
- normalized growth (locus YHR094C, strain hxt1, active compounds read low): 1.01
- normalized growth (locus YHR129C, strain ARP1, active compounds read low): 1.01
- normalized growth (locus YHR142W, strain chs7, active compounds read low): 0.98
- normalized growth (locus YHR200W, strain rpn10, active compounds read low): 1.01
- normalized growth (locus YIL066C, strain RNR3, active compounds read low): 1.01
- normalized growth (locus YIL073C, strain SPO22, active compounds read low): 1.01
- normalized growth (locus YIL125W, strain kgd1, active compounds read low): 1
- normalized growth (locus YIR030C, strain dcg1, active compounds read low): 1.02
- normalized growth (locus YJL092W, strain hpr5, active compounds read low): 1.02
- normalized growth (locus YJL095W, strain BCK1 (second series), active compounds read low): 1.02
- normalized growth (locus YJL095W, strain BCK1, active compounds read low): 0.974 and 0.973
- normalized growth (locus YJL115W, strain asf1, active compounds read low): 1.02
- normalized growth (locus YJL129C, strain trk1, active compounds read low): 1.07
- normalized growth (locus YJL134W, strain LCB3, active compounds read low): 0.994
- normalized growth (locus YJL154C, strain vps35, active compounds read low): 1.01
- normalized growth (locus YJL164C, strain tpk1, active compounds read low): 1.02
- normalized growth (locus YJL166W, strain qcr8, active compounds read low): 1.03
- normalized growth (locus YJL168C, strain set2, active compounds read low): 1.01
- normalized growth (locus YJL187C, strain SWE1 (second series), active compounds read low): 1.02
- normalized growth (locus YJL187C, strain SWE1, active compounds read low): 1.02
- normalized growth (locus YJR043C, strain POL32, active compounds read low): 1.07
- normalized growth (locus YJR066W, strain TOR1, active compounds read low): 0.956
